Experimental data as given in the supplement of paper PMC9694430.

How the values were obtained:
Assay in all cases: thermal shift delta Tm vs DMSO control; higher = stronger stabilization (binding)
Details in all cases: 12.5 µM; protein concentration 2 µM
LOC_OS04G57630-cb004 = test system: LOC_OS04G57630-cb004
Procedure, shortened: (§1)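 Heating from 25°C to 95°C at 0.05°C/s, fluorescence was recorded for 19.5 μl wells of 2 μM E. coli-expressed, purified rice kinase domain in 100 mM potassium phosphate pH 7.5, 150 mM NaCl, 10% glycerol and 5 × SYPRO Orange with compound in DMSO. Boltzmann fits gave melting temperatures for this differential scanning fluorimetry assay. The shift reported is the mean of three replicates against the DMSO-only protein.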

LOC_OS05G07850-cb002 = test system: LOC_OS05G07850-cb002
Procedure, shortened: as §1

LOC_OS05G16824-cb004 = test system: LOC_OS05G16824-cb004
Procedure, shortened: as §1

LOC_OS05G28520-cb001 = test system: LOC_OS05G28520-cb001
Procedure, shortened: as §1

LOC_OS05G30820-cb001 = test system: LOC_OS05G30820-cb001
Procedure, shortened: as §1

LOC_OS05G43570-cb004 = test system: LOC_OS05G43570-cb004
Procedure, shortened: as §1

LOC_OS06G16330-cb003 = test system: LOC_OS06G16330-cb003
Chain of LOC_OS06G16330-cb003 (as listed by the source): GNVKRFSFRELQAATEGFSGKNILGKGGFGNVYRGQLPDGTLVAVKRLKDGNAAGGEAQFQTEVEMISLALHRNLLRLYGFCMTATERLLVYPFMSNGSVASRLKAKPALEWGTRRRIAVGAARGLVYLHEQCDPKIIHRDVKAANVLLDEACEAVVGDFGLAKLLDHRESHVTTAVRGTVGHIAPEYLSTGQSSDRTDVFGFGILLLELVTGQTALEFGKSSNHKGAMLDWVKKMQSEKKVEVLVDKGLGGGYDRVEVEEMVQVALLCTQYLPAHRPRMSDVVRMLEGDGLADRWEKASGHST
Procedure, shortened: as §1

LOC_OS06G22820-cb001 = test system: T1, LOC_OS06G22820-cb001
T1 sequence (whole entry): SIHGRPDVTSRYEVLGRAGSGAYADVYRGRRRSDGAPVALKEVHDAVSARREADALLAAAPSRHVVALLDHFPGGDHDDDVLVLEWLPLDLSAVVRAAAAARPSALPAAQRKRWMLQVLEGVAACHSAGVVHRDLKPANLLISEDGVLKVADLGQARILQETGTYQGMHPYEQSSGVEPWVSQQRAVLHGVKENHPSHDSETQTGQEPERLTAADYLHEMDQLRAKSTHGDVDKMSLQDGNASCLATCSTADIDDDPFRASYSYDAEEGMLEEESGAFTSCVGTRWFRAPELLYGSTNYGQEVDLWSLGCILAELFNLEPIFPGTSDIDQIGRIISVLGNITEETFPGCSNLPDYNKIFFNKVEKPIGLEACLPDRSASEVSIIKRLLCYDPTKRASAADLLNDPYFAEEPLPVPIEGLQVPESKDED
Procedure, shortened: as §1

LOC_OS07G06570-cb004 = test system: LOC_OS07G06570-cb004
Procedure, shortened: as §1

LOC_OS07G07230-cb001 = test system: LOC_OS07G07230-cb001
Procedure, shortened: as §1
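Further: purified Escherichia coli-expressed rice kinase domain construct.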

Compound	thermal shift delta Tm (LOC_OS04G57630-cb004)	thermal shift delta Tm (LOC_OS05G07850-cb002)	thermal shift delta Tm (LOC_OS05G16824-cb004)	thermal shift delta Tm (LOC_OS05G28520-cb001)	thermal shift delta Tm (LOC_OS05G30820-cb001)	thermal shift delta Tm (LOC_OS05G43570-cb004)	thermal shift delta Tm (LOC_OS06G16330-cb003)	thermal shift delta Tm (LOC_OS06G22820-cb001)	thermal shift delta Tm (LOC_OS07G06570-cb004)	thermal shift delta Tm (LOC_OS07G07230-cb001)
COc1cc(N2CCC(N)CC2)ccc1Nc1ncc(Cl)c(-c2c[nH]c3ccccc23)n1	4.46 °C	13.4 °C	8.24 °C	1.74 °C	2.33 °C	1.06 °C	10.4 °C	0.85 °C	2.26 °C	1.14 °C
CCNc1nc(Nc2cc(F)c(C(=O)N3CCOCC3)cc2OC)ncc1C(F)(F)F	0 °C	3.03 °C	1.21 °C	0.71 °C	0.46 °C	0.26 °C	0.76 °C	0.28 °C	0.96 °C	-0.16 °C
Cc1ccc(-n2nc(C(C)(C)C)cc2NC(=O)NCc2cc(F)ccc2Oc2ccc3c(cnn3CCO)c2)cc1 [Pexmetinib (ARRY-614)]	5.61 °C	7.46 °C	-1.5 °C	0.41 °C	0.66 °C	0.54 °C	3.89 °C	0.91 °C	0.14 °C	-0.6 °C
Cc1cc(Nc2cc(Cl)nc(Oc3ccc([N+](=O)[O-])cc3)n2)n[nH]1 [Autophinib]	-0.11 °C	0.97 °C	-0.37 °C	0.34 °C	0.1 °C	0.13 °C	0.35 °C	0.51 °C	1.89 °C	0.73 °C
Cc1ccc(NC(=O)c2cccc(C(C)(C)C#N)c2)cc1Nc1ccc2ncn(C)c(=O)c2c1	0.41 °C	0.77 °C	-1.17 °C	0.69 °C	0.63 °C	0.64 °C	0.8 °C	0.86 °C	0.75 °C	0.34 °C
